Laboratory results as given in PubChem BioAssay.
Active and inactive are the calls of the source.

Tests used:
[1] = small molecules captured by biotinylated probe aFSTL3 – biochemical, small-molecule microarray, fluorescence 635/667, stem cell growth factor project, primary screen (AID 1064); settings: higher = more signal;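 further: measures binding of the biotinylated anti-FSTL3 antibody to printed compounds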
[2] = binders from COS7 lysate, DM2A8 probe, primary screen, torsin A project, cell lysate, small-molecule microarray, fluorescence 635/667 (AID 1065); settings: higher = more signal, COS7 lysate expressing mutant human TOR1A
[3] = small molecules captured by biotinylated probe aFGF2 – biochemical, small-molecule microarray, fluorescence 635/667, stem cell growth factor project, primary screen (AID 1067); settings: higher = more signal;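 further: measures binding of biotinylated aFGF2 protein to printed compounds on slides; z-score merges feature fluorescence and signal-to-noise across triplicate slides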
[4] = small molecules captured by biotinylated probe aFGF10 – biochemical, small-molecule microarray, fluorescence 635/667, stem cell growth factor project, primary screen (AID 1071); settings: higher = more signal;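 further: score merges 667 nm spot intensity and signal to noise from triplicate slides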
[5] = target: Neurogenic locus notch homolog protein 2 (Homo sapiens) (UniProt Q04721); assay: small molecules binding Notch2 protein – biochemical, small-molecule microarray, 635 nm fluorescence, stem cell growth factors, primary screen (AID 1073); settings: higher = more signal
[6] = target: Pro-neuregulin-1, membrane-bound isoform (Homo sapiens) (UniProt Q02297); assay: small molecules binding neuregulin-1 protein – biochemical, small-molecule microarray, fluorescence 635/667, psychiatric disease protein project, primary screen (AID 1075); settings: NRG1 binding, 635 nm fluorescence, higher = more signal;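 further: score combines 667 nm spot fluorescence with signal to noise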
[7] = system: Neuregulin-1 EGF-like domain; assay: small molecules binding NRG1 EGF domain – biochemical, small-molecule microarray, 635 nm fluorescence, primary screen (AID 1081); settings: higher = more signal;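 further: binding of the protein to compounds printed on small-molecule microarray slides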
[8] = FRG1 expression reporter modulators in myotubes – cell-based, C2C12 myotubes, firefly/Renilla luciferase, luminescence, FRG1 inhibition for FSHD, primary screen (AID 1084); settings: FRG1 promoter luciferase, higher = more signal, called active from +8 up or from −8 down
[9] = small molecules captured by biotinylated probe aFST – biochemical, small-molecule microarray, fluorescence 635/667, stem cell growth factor project, primary screen (AID 1086); settings: higher = more signal;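 further: score merges 667 nm fluorescence with signal-to-noise of each printed compound spot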
[10] = binders of probe aHhip on microarray, primary screen, stem cell growth factor project, biochemical, small-molecule microarray, fluorescence 635/667 (AID 1087); settings: higher = more signal;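 further: score merges spot fluorescence at 667nm with spot signal to noise ratio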
[11] = system: PRMT1 (protein arginine N-methyltransferase 1); assay: small molecules binding arginine methyltransferase PRMT1 – biochemical, small-molecule microarray, 635 nm fluorescence, primary screen (AID 1088); settings: higher = more signal;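 further: binding of Prmt1 protein to compounds spotted on small-molecule microarray slides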
[12] = growth effects on S. cerevisiae YJM789 – YJM789 clinical isolate, OD600, 24 h, basal, primary screen (AID 1089); settings: higher = more signal, called active from +8 up or from −8 down;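 further: growth of clinical yeast isolate S. cerevisiae YJM 789 seeded 1000 cells per well; test concentration not given here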
[13] = S. pombe growth modifiers, basal conditions – strain 972, OD600, 24 h, no modulator, primary screen (AID 1090);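 further: basal condition with compound alone and no growth modifier present; test concentration not given here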; settings: S. pombe 972 growth, higher = more signal, called active from +8 up or from −8 down
[14] = budding yeast growth modifiers under rapamycin – strain BY4716, OD600, 96 h, primary screen (AID 1091); further: test concentration not given here; settings: S. cerevisiae BY4716 + rapamycin, higher = more signal, called active from +8 up or from −8 down
[15] = target: Torsin-1A-interacting protein 2 (Homo sapiens) (UniProt Q8NFQ8); assay: small molecules binding lysate-expressed LULL1 – cell lysate, human LULL1 lysate, 635/667 nm fluorescence, primary screen (AID 1092); settings: small-molecule microarray, hLULL1 lysate binding, 635 nm fluorescence; higher = more signal;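 further: probe is lysate of COS7 cells overexpressing human LULL1; score merges per-feature 667 nm fluorescence with signal-to-noise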
[16] = optical density change of DRC41 E. coli – strain DRC41, OD650, 24 h, E. coli filamentation project, primary screen (AID 1093);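 further: MC1000 strain lacking acrAB efflux and sulA so SOS filamentation is blocked; test concentration not given here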; settings: E. coli DRC41 growth, higher = more signal, called active from +8 up or from −8 down
[17] = probe aLefty2 binding to arrayed compounds – biochemical, biotinylated probe, 635/667 nm fluorescence, primary screen (AID 1094); settings: small-molecule microarray, higher = more signal;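 further: score merges spot fluorescence near 667 nm with spot signal-to-noise ratio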
[18] = system: Noggin (protein binding on small-molecule microarray); assay: small molecules binding Noggin protein – biochemical, 635/667 nm fluorescence, primary screen (AID 1095); settings: 635 nm fluorescence, higher = more signal;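 further: score merges 667 nm feature fluorescence with signal to noise over triplicate slides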
[19] = target: Neurogenic locus notch homolog protein 3 (Homo sapiens) (UniProt Q9UM47); assay: small molecules binding NOTCH3 protein – biochemical, 635/667 nm fluorescence, primary screen (AID 1096); settings: small-molecule microarray, 635 nm fluorescence, higher = more signal
[20] = probe aEGFR binding to arrayed compounds – biochemical, biotinylated probe, 635/667 nm fluorescence, primary screen (AID 1097); settings: small-molecule microarray, higher = more signal;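 further: probe is a biotinylated anti-EGFR antibody binding compounds printed on slides; score combines fluorescence near 667 nm and signal to noise of each spot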

Chain of Pro-neuregulin-1, membrane-bound isoform (Homo sapiens) (Q02297 whole entry, looked up, the tested form may be a part, canonical isoform): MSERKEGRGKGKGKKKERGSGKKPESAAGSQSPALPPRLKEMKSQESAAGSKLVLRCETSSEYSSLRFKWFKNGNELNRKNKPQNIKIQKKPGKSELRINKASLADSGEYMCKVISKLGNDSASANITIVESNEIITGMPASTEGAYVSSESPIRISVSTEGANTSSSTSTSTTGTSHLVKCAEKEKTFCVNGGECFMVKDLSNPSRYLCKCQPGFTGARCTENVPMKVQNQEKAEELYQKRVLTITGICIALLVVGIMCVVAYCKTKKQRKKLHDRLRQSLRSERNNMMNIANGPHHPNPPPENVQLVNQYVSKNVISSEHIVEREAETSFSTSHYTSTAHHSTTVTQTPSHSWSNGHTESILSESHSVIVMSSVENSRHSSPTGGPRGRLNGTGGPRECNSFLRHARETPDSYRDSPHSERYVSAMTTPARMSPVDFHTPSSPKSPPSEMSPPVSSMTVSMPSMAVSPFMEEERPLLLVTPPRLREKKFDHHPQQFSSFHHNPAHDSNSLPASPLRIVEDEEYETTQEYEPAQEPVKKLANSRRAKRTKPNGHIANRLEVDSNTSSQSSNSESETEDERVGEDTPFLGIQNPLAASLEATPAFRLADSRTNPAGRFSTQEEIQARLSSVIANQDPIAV
Chain of Torsin-1A-interacting protein 2 (Homo sapiens) (Q8NFQ8 whole entry, looked up): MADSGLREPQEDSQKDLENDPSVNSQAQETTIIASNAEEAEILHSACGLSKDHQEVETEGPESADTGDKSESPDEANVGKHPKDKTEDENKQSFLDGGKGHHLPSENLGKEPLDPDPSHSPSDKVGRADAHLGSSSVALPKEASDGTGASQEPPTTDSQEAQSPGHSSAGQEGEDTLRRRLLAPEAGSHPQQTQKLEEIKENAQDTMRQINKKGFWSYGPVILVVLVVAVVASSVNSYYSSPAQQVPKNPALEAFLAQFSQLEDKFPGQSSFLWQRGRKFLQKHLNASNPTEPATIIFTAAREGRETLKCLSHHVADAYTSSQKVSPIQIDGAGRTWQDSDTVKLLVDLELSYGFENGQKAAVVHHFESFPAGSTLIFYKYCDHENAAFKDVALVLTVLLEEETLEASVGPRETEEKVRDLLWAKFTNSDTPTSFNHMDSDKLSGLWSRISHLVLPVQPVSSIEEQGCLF
Chain of Neurogenic locus notch homolog protein 2 (Homo sapiens) (Q04721 whole entry, looked up, canonical isoform): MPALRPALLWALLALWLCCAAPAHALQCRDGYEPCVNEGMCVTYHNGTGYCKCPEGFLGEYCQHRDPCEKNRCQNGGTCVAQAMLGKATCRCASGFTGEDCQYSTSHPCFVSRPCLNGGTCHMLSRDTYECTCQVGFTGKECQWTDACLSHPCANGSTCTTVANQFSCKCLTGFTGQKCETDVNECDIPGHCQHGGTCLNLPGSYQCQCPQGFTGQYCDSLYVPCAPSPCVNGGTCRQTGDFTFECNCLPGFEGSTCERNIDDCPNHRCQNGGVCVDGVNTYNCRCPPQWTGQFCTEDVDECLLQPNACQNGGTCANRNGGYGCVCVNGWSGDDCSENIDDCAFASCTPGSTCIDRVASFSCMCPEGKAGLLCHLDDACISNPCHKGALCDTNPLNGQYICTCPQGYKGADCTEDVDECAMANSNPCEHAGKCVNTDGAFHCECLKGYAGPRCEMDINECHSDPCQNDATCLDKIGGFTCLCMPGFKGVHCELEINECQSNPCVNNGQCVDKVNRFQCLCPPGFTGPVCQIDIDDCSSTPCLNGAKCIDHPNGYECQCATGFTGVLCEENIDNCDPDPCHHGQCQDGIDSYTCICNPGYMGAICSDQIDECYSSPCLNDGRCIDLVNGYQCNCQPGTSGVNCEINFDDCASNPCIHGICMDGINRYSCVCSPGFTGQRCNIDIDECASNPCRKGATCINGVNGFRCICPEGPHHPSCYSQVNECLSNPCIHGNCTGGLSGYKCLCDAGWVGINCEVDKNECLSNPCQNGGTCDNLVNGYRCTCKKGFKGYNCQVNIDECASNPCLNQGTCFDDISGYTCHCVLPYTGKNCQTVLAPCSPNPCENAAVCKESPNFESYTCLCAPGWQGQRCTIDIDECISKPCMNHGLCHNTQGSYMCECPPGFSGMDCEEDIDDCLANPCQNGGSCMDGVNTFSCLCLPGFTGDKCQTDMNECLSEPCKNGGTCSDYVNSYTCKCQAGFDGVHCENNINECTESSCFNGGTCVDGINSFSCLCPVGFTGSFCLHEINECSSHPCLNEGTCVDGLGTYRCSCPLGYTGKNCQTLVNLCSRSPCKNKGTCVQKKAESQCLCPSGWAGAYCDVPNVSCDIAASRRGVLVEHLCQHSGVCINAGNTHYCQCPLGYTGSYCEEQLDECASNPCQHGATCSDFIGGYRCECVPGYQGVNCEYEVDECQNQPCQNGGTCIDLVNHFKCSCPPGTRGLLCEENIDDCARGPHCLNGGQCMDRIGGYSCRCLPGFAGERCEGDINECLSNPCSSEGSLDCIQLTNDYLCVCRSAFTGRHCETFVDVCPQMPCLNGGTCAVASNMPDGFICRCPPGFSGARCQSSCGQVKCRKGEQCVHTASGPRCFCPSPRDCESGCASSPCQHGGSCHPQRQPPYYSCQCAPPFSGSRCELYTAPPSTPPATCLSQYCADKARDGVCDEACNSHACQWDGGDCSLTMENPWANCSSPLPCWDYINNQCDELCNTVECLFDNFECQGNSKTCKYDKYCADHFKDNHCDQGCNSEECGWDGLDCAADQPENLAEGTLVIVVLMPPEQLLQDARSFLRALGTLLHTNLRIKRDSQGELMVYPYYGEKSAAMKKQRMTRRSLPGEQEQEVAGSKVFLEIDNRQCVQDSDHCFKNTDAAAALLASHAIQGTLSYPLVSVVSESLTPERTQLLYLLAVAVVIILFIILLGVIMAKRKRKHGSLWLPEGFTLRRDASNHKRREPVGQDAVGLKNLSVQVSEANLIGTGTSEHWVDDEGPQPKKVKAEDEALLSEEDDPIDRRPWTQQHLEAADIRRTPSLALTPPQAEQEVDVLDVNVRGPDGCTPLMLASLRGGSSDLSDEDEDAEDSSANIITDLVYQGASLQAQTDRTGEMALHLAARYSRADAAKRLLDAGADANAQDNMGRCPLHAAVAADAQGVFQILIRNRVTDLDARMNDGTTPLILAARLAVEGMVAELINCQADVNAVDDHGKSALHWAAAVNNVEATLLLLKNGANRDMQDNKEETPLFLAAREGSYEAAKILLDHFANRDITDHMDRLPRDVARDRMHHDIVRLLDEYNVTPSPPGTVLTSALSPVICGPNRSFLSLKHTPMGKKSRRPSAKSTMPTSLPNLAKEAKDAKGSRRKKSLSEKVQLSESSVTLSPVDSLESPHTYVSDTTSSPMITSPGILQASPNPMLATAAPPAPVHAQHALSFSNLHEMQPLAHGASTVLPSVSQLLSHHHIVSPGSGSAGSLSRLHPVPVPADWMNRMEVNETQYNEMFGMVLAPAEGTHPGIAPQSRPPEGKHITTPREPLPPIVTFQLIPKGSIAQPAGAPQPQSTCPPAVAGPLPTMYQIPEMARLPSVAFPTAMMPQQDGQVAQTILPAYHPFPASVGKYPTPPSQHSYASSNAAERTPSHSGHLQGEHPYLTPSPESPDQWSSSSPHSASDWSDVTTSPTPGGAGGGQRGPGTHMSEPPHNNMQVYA

Row | Compound | composite z-score [1] | composite z-score [2] | composite z-score [3] | composite z-score [4] | composite z-score [5] | composite z-score [6] | composite z-score [7] | z-score [8] | composite z-score [9] | composite z-score [10] | composite z-score [11] | z-score [12] | z-score [13] | z-score [14] | composite z-score [15] | z-score [16] | composite z-score [17] | composite z-score [18] | composite z-score [19] | composite z-score [20]
1 | CCCNC(=O)[C@@]1(c2ccc([N+](=O)[O-])cc2)CC(=O)N(C2CCCCC2)[C@@H]1c1ccc(CO)cc1I | 0.368 | 0.983 | 0.091 | 0.599 | 0.96 | 0.456 | 1.21 | -0.546 (inactive) | 0.29 | -0.0994 | 1.48 | -1.58 (inactive) | 0.503 (inactive) | 1.93 (inactive) | 2.52 | 0.422 (inactive) | -0.0649 | 1.5 | 0.976 | 0.0592
2 | [N-]=[N+]=NCc1ccccc1C[C@@]1(C(N)=O)N=C(c2ccc(OCCCO)cc2)O[C@@H]1c1ccccc1CN=[N+]=[N-] | 0.517 | -0.186 | -0.0469 | 0.972 | 1.53 | 1.01 | 1.19 | 1.56 (inactive) | 0.544 | -0.0645 | 1.22 | 0.656 (inactive) | -0.0127 (inactive) | 0.0339 (inactive) | 2.94 | 0.585 (inactive) | 0.123 | -0.0392 | 0.808 | 0.263
3 | C=C(/C(=C/C[C@@H](OC(=O)c1ccncc1)c1ccc(OCCO)cc1)c1cc(C(=O)OC)ccc1OC)C(C)C | -0.445 | 1.24 | -0.139 | 0.93 | 0.833 | 0.679 | 1.13 | 0.317 (inactive) | 0.0136 | -0.399 | 1.48 | 0.412 (inactive) | 0.252 (inactive) | 0.339 (inactive) | 1.32 | 0.681 (inactive) | -0.317 | 0.89 | 1.1 | -0.0509
4 | COCCCNC(=O)[C@@]1(Sc2ccc(C)cc2)CC(=O)N(Cc2cc(C(F)(F)F)cc(C(F)(F)F)c2)[C@@H]1c1ccc(CO)cc1 | 0.0028 | 0.525 | -0.144 | -0.29 | 0.0762 | 1.22 | 0.875 | -0.42 (inactive) | -0.168 | 0.213 | 1.54 | -0.157 (inactive) | -1.51 (inactive) | -1.11 (inactive) | 1.46 | -0.296 (inactive) | -0.0927 | 1.6 | 0.715 | -0.0531
5 | COc1ccc([Si](C)(C)[C@H]2[C@H](CCn3cc([C@H](O)c4ccccc4)nn3)O[C@@]3(C(=O)N(Cc4ccc(N5CCC5=O)cc4)c4ccccc43)[C@@H]2C)cc1 | -0.179 | 1.16 | -0.116 | 0.368 | 0.176 | 0.635 | 0.636 | -2.36 (inactive) | 0.247 | -0.0237 | 1.57 | -0.509 (inactive) | 0.158 (inactive) | 2.14 (inactive) | 0.588 | 1.15 (inactive) | -0.184 | 1.05 | 0.698 | -0.0953
